Data reported in PubChem BioAssay AID1159580 (chemical genetic matrix, 2015).
“And” between values parts separate entries of the source, which are not always exact repeats. Identical values can stand only once. Out of some 5,500 compounds screened, about 2,000 (36%) were called active. Roughly 18% stayed inconclusive and do not appear here. Rule as the data show it: active = normalized growth mostly below about 0.91 (no sharp cut-off); inconclusive = no clear call, values can overlap the other calls; inactive = mostly above about 0.92. Some of the results follow.

Assay: chemical genetic growth profiling, strain panel (AID 1159580);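 also: tested at 20 µM; growth read once vehicle control cultures reached saturation at 30 °C; 1 = growth at the plate median or of vehicle wells; lower values mean less growth of the strain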
Conditions: S. cerevisiae deletion strains, growth OD

Measured: normalized growth

O=[N+]([O-])c1cc(O)c(O)c([N+](=O)[O-])c1
inactive: locus YAL021C, strain ccr4, hits give low values 1.01 | locus YAL026C, strain drs2, hits give low values 1.01 | locus YAL030W, strain snc1, hits give low values 1.02 | locus YAL040C, strain CLN3, hits give low values 0.986 | locus YBL061C, strain skt5, hits give low values 1.01 | locus YBR009C, strain hhf1, hits give low values 1.07 | locus YBR021W, strain FUR4, hits give low values 0.953 | locus YBR023C, strain chs3, hits give low values 1.03 | locus YBR171W, strain sec66, hits give low values 1.01 | locus YBR229C, strain ROT2, hits give low values 1.01 | locus YBR231C, strain swc5, hits give low values 0.983 | locus YBR279W, strain paf1, hits give low values 1.03 | locus YCL011C, strain gbp2, hits give low values 1.03 | locus YCL016C, strain dcc1, hits give low values 1.05 | locus YCL029C, strain bik1, hits give low values 0.984 | locus YCL061C, strain MRC1 (second series), hits give low values 0.993 | locus YCL061C, strain MRC1, hits give low values 1.03 | locus YCL069W, strain vba3, hits give low values 1.01 | locus YCR088W, strain abp1, hits give low values 1 | locus YDL005C, strain med2, hits give low values 1.02 | locus YDL035C, strain GPR1, hits give low values 1 | locus YDL040C, strain nat1, hits give low values 1.02 | locus YDL074C, strain BRE1, hits give low values 1.01 | locus YDL101C, strain DUN1, hits give low values 1.01 | locus YDL185W, strain tfp1, hits give low values 0.967 | locus YDL192W, strain arf1, hits give low values 0.988 | locus YDR001C, strain nth1, hits give low values 0.998 | locus YDR069C, strain doa4, hits give low values 0.996 | locus YDR101C, strain arx1, hits give low values 0.997 | locus YDR137W, strain rgp1, hits give low values 0.982 | locus YDR150W, strain NUM1, hits give low values 1.01 | locus YDR159W, strain sac3, hits give low values 0.957 | locus YDR162C, strain NBP2, hits give low values 0.999 | locus YDR195W, strain ref2 0.992 | locus YDR297W, strain sur2, hits give low values 1.01 | locus YDR318W, strain mcm21, hits give low values 0.987 | locus YDR334W, strain swr1, hits give low values 1.01 | locus YDR335W, strain msn5, hits give low values 1.01 | locus YDR363W, strain ESC2, hits give low values 1.06 | locus YDR388W, hits give low values 0.978 | locus YDR392W, strain spt3, hits give low values 1.08 | locus YDR502C, strain sam2, hits give low values 1 | locus YEL003W, strain gim4, hits give low values 1.02 | locus YEL037C, strain rad23, hits give low values 1.01 | locus YEL061C, strain CIN8 (second series), hits give low values 1 | locus YEL061C, strain CIN8, hits give low values 1 | locus YER002W, strain NOP16, hits give low values 0.996 | locus YER015W, strain faa2, hits give low values 1.01 | locus YER016W, strain bim1, hits give low values 0.995 | locus YER110C, hits give low values 0.99 | locus YER111C, strain swi4, hits give low values 1 | locus YER155C, strain BEM2 (second series), hits give low values 0.992 | locus YER155C, strain BEM2, hits give low values 0.993 | locus YER167W, strain BCK2, hits give low values 1.02 | locus YFR010W, strain ubp6, hits give low values 1.01 | locus YGL078C, strain dbp3, hits give low values 0.976 | locus YGL086W, strain mad1, hits give low values 1 | locus YGL167C, strain pmr1, hits give low values 1.02 | locus YGL173C, strain kem1, hits give low values 1.01 | locus YGL227W, strain vid30, hits give low values 1.01 | locus YGL240W, strain doc1, hits give low values 0.998 | locus YGL248W, strain PDE1, hits give low values 1.03 | locus YGL253W, strain hxk2, hits give low values 0.959 | locus YGR078C, strain PAC10, hits give low values 1.01 and 0.977 | locus YGR135W, strain pre9, hits give low values 0.969 | locus YGR229C, strain SMI1, hits give low values 0.983 | locus YGR252W, strain gcn5, hits give low values 0.849 | locus YHR013C, strain ard1, hits give low values 1.05 | locus YHR027C, strain rpn1, hits give low values 1.01 | locus YHR030C, strain SLT2, hits give low values 0.996 | locus YHR079C, strain IRE1 (second series), hits give low values 0.994 | locus YHR094C, strain hxt1, hits give low values 0.972 | locus YHR129C, strain ARP1, hits give low values 1 | locus YHR142W, strain chs7, hits give low values 1.01 | locus YHR200W, strain rpn10, hits give low values 0.991 | locus YIL066C, strain RNR3, hits give low values 1.01 | locus YIL073C, strain SPO22, hits give low values 0.99 | locus YIL125W, strain kgd1, hits give low values 0.972 | locus YIR030C, strain dcg1, hits give low values 0.976 | locus YJL092W, strain hpr5, hits give low values 1.02 | locus YJL095W, strain BCK1 (second series), hits give low values 1.02 | locus YJL095W, strain BCK1, hits give low values 0.987 | locus YJL115W, strain asf1, hits give low values 1.01 | locus YJL129C, strain trk1, hits give low values 1.01 | locus YJL134W, strain LCB3, hits give low values 1.01 | locus YJL154C, strain vps35, hits give low values 1.01 | locus YJL164C, strain tpk1, hits give low values 1.06 | locus YJL166W, strain qcr8, hits give low values 1.01 | locus YJL168C, strain set2, hits give low values 0.978
